# mHTT CaM bind: mutant huntingtin-calmodulin interaction inhibitors – biochemical, AlphaScreen, primary screen; P42858; AlphaScreen His-mHTT/GST-CaM binding, luminescence; inhibition, % at 15 µM; actives 3.6% (n = 190,000);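 also: 0% = both proteins with DMSO and 100% = one protein alone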
# Pf apPOL block: Pf-apPOL inhibitors, biochemical, fluorescence; Recombinant Pf-apPOL, molecular beacon fluorescence, 1.5 h; inhibition, % at 10 µM; actives 0.25% (n = 210,000); AID 1794808, 2022
# The depositor's hits bear a star; x = no result shown; ! = not active in a repeat. An excerpt weighted towards active compounds, which were near 3.5% of everything screened. Rule as the data show it: active = inhibition above about 50%; inactive = the rest.
SMILES,mHTT CaM bind,Pf apPOL block
CC(=O)N1CCCN(C2=Nc3ccc(C)cc3Oc3ccccc32)CC1,53.7*,-5.6
COc1cc(/C=C2/C(=O)ON=C2C)ccc1OCC(C)C,16.0,-6.8
COc1ccc(C2=NN(C(=O)c3ccco3)C(c3cc4cc(OC)ccc4nc3Cl)C2)cc1 (stereo not drawn),7.0,-2.8
Cc1ccccc1-c1nc(C2CCN(C(=O)CNS(=O)(=O)c3ccccc3)CC2)no1,-7.8,-1.3
Cc1ccc(NC(=O)C2c3ccccc3C(=O)N(C)C2c2c[nH]c3ccccc23)c(Cl)c1 (stereo not drawn),87.0*,-5.8
CCOc1cc(/C=C2/C(=O)N(c3ccccc3)N=C2C)ccc1O,43.0,8.1
CC(C)c1ccc(C(=O)Nc2nnc3ccccn23)cc1,64.8*,-3.2
O=[N+]([O-])c1ccc(N2CCN(Cc3ccccc3)CC2)cc1NC1CC1,26.6,-6.6
CCOC1=NN(c2ccc([N+](=O)[O-])cc2)C(=O)/C1=C/c1cccc(OC)c1OC,11.0,2.5
COCOCCn1cc(CN2CCS(=O)(=O)N(Cc3ccc(-c4ccc(Cl)cc4)cc3)C(C)C2=O)nn1 (stereo not drawn),14.5,-20.9
CC(C)Cc1nn2c(N)c(C=C3C=Nc4ccccc43)c(=O)nc2s1,11.0,-15.2
OCCn1c(-c2ccc(I)cc2)csc1=Nc1ccccc1,66.0*,-1.5
COc1cc(C2C(C#N)=C(N)N(c3ccccc3)C3=C2C(=O)CCC3)cc(OC)c1OC (stereo not drawn),10.0,-1.7
Cc1ccc2c(C)nc(N=C(N)N)nc2c1,7.3,4.7
Cc1ccc(-n2c(-c3ccccc3)cn3c4c(=O)n(C)c(=O)n(C)c4nc23)cc1,-3.0,-3.0
CCOC(=O)c1ccc(NC(=O)C2CC(=O)N(c3ccc(Cl)cc3)C2)cc1 (stereo not drawn),-17.8,-5.5
COc1ccc(C2C(C(=O)N(C)c3ccc(Cl)cc3)CC(=O)N2c2ccc(OC)cc2)cc1 (stereo not drawn),87.0*,-1.7
Cc1ccc2c(c1)C1C=CCC1C(c1ccccc1Cl)N2 (stereo not drawn),83.0*,-8.2
Cc1nc2cc(N=Cc3ccccc3O)ccc2n1C,8.0,18.7
C=CCOc1ccc(/C=C2/C(=O)ON=C2C)cc1OC,87.0*,-3.8
Cc1ccc(SC[C@H](CC(C)C)N2CCN(CCc3ccccc3)CCC2=O)cc1,80.4*,-5.5
Cc1ccccc1-n1[nH]c(C)c(C=Nc2ccc([N+](=O)[O-])cc2)c1=O,11.0,4.5
CCC1=NN(C(=O)c2ccc(Br)cc2)C(O)(c2ccc(OC)cc2)C1 (stereo not drawn),59.0*,-1.2
Cc1ccnc(N2CCC(C(=O)NCCCN3CCCC3=O)CC2)n1,-8.1,-4.1
CCn1cc(/C=C2\C(=O)NC(=O)N(c3ccc(C)cc3)C2=O)c2ccccc21,53.0*,47.4
SMILES,mHTT CaM bind,Pf apPOL block
COc1ccc(C2/C=C\CN(C(=O)c3ccc(C)cc3)[C@@H](Cc3ccccc3)C(=O)N2Cc2ccc(F)cc2)cc1 (stereo partly drawn),16.2,-4.4
Brc1ccc(CN2CCN(Cc3ccccc3)CC2)o1,3.0,-2.3
CC(NS(=O)(=O)c1ccc(F)cc1)C1C2CC3CC(C2)CC1C3 (stereo not drawn),-2.0,-3.6
COc1ccccc1C1C(C#N)=C(N)SC(N)=C1C#N,7.6,-4.9
COc1ccc(N2CCN(C(=O)C3CCCCC3)CC2)cc1,2.5,2.5
CCn1nccc1C(=O)N1CCCC2(C1)Nc1ccccc1NC2=NCc1ccccc1 (stereo not drawn),35.7,-11.1
CC(=O)Nc1ccc(S(=O)(=O)NC2=NCN(C3CCCCC3)CN2)cc1,3.0,-7.5
CC1(C)NC(=O)N(CC(O)COc2ccc([N+](=O)[O-])cc2)C1=O (stereo not drawn),4.5,-2.0
COc1ccc(C2=N/C(=C\c3ccccc3[N+](=O)[O-])C(=O)O2)c(Cl)c1,1.0,77.1*
CN1CCN(c2ncncc2N2CCC(C(=O)N3CCN(c4ccccc4)CC3)CC2)CC1,26.5,-9.3
COC(=O)c1cnc2nc(C)ccc2c1Nc1ccc(F)c(Cl)c1,-0.3,-5.0
O=[N+]([O-])CC(c1ccc2c(c1)OCO2)c1c[nH]c2ccccc12 (stereo not drawn),20.3,-5.6
CCOc1ccc(N2CC(c3nnc(NC(=O)c4ccc(C)cc4)o3)CC2=O)cc1 (stereo not drawn),60.3*,-2.4
O=C(O)CCCCCN1C(=O)C(=Cc2ccc3c(c2)OCO3)SC1=S,51.6*,14.1
CCCc1ccc(S(=O)(=O)N2CC=C(c3cn(C)c4ncccc34)CC2)cc1,11.7,-2.8
CC1CCc2cc(F)cc3c(O)c(C(=O)Nc4ncccc4O)c(=O)n1c23 (stereo not drawn),22.0,-85.2
N#Cc1cc(-n2c3ccccc3c3nc4ccccc4nc32)c([N+](=O)[O-])cc1C#N,4.0,-2.0
NC(=O)Cn1nc2c3c(cccc3c1=O)-c1ccccc1-2,1.0,60.8*!
Cc1ccc(-c2onc3c2CCCC3)cc1NC(=O)C(C)Cl (stereo not drawn),0.2,-11.7
CSc1cccc(NC(=O)N2CCc3c(c(-c4nc(C5CC5)no4)nn3C)C2)c1,52.1*,-6.4
NS(=O)(=O)C#Cc1ccccc1,-9.0,-2.8
Cc1nc(N2CCOCC2)c2c(C)c(C(=O)Nc3ccc(Br)cc3C)sc2n1,-2.0,-2.5
Cc1ccccc1C1C=C(c2cccs2)Nc2nc3ccccc3n21 (stereo not drawn),7.0,-8.3
Cc1[nH]n(-c2ccccc2)c(=O)c1C(c1ccco1)c1c(C)[nH]n(-c2ccccc2)c1=O,54.0*,-6.9
C[C@@]12CCC=C[C@H]1[C@H](c1cccc(Br)c1)N(Cc1ccccc1)C2=O,21.3,0.4
SMILES,mHTT CaM bind,Pf apPOL block
Cc1c(C)c(C(=O)NCc2ccc3c(c2)OCO3)n(Cc2ccccc2F)c1C,11.8,-0.6
c1ccc(CCN2CCc3nc(N4CCN(c5ccccn5)CC4)ncc3C2)cc1,60.0*,0.6
COc1ccc(-n2nc3c(c2NC(=O)/C=C/c2ccc(OC)c(OC)c2)CSC3)cc1,32.0,78.3*
O=C(c1ccc([N+](=O)[O-])cc1Cl)N1CCOCC1,-1.8,-4.4
Cc1ccc(C(=O)N2CCC(n3nc(-c4ccsc4)ccc3=O)CC2)s1,100.2*,-3.9
CCOc1ccc(/C=C2\N=C(c3ccc([N+](=O)[O-])cc3)OC2=O)cc1,2.0,0.6
CCn1c(C)nc2c1CN(CC(=O)NCc1ccc(OC(C)C)cc1)CC2,19.3,4.5
Cc1ccc(S(=O)(=O)N2CC=C(c3cn(C)c4ncccc34)CC2)cc1Cl,64.8*,-1.4
Cc1ccc(S(=O)(=O)N=C2C=C(NS(=O)(=O)c3ccccc3)C(=O)c3ccccc32)cc1,66.0*,5.2
Cc1cccc(CNC(=O)c2nn(C)c3c2CN(C(=O)CC2CCCC2)CC3)c1,55.1*,-9.6
Cc1ccc(S(=O)(=O)N=C2C=C(C(C)C)C(=O)C(C(C)C)=C2)cc1,-4.0,0.7
CCOc1ccc(C2N(c3ccc(Cl)cc3)C(=O)C3CCCN32)cc1OC (stereo not drawn),29.6,-6.3
Cc1ccc(C)c(N2CCN(C(=O)c3c(C)sc4ccn(C)c(=O)c34)CC2)c1,91.5*,0.3
O=C(c1ccsc1)N1CCCN(c2cc(-c3ccc4c(c3)OCO4)[nH]n2)CC1,6.9,3.8
O=C(Nc1ccccc1Sc1ccccc1)C12CC3CC(C1)CC(n1cnc([N+](=O)[O-])n1)(C3)C2,11.0,-11.6
Cc1csc(C(=O)Nc2nnc(SCC(=O)Nc3cc(C)on3)s2)c1,-8.5,-6.8
CCCN1C(=O)Cc2ccccc2C1C(=O)NCc1ccccc1OC (stereo not drawn),-1.1,-0.1
COc1ccc(-c2c3c(=O)n(C)c(=O)n(C)c3cn2Cc2ccccc2)cc1,25.0,24.5
CN(CC(=O)N1N=C(c2cccs2)CC1c1ccccc1)C(=O)C1CCCC1 (stereo not drawn),20.8,-1.3
